Reference: PMC7862700, “An all-to-all approach to the identification of sequence-specific readers for epigenetic DNA modifications on cytosine”

Assays:
Experiment in all cases: DAPPL (digital affinity profiling via proximity ligation, sequencing); 10 mM Tris-HCl pH 7.5, 50 mM NaCl, 1 mM DTT, 4% glycerol, room temperature, 30 min; GST-TFs on glutathione beads, 16-mer random dsDNA library, 0.1% formaldehyde crosslink after washing; high values mean tight binding
FLI1 = biological target: T1, FLI1 (Homo sapiens, UniProt Q01543 1-452); settings: protein: recombinant; tags: N-terminal GST; dsDNA, one strand shown
T1 sequence: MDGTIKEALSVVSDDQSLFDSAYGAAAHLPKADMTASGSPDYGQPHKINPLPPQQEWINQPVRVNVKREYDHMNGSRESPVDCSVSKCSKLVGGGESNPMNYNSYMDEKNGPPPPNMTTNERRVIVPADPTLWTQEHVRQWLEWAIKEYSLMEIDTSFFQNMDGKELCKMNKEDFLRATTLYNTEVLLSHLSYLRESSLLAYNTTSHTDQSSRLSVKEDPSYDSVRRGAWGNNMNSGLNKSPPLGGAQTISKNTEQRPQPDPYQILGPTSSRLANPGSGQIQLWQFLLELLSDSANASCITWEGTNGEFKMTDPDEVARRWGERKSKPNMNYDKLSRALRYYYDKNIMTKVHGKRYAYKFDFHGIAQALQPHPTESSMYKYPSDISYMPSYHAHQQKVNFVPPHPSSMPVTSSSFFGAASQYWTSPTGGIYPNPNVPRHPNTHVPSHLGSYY
Procedure, shortened: (§1)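 Pools of DNA-barcoded human transcription factors, expressed in yeast as GST fusions on glutathione beads and combined with a tag-only sample, were incubated with 200 nmole of a 16-mer random double-stranded DNA library. Incubation took 30 min at room temperature in Tris/NaCl/DTT/glycerol buffer and was followed by washing, 0.1% formaldehyde crosslinking, proximity ligation (BsaI/T4 ligase, 1 h, 37 °C), PCR amplification and sequencing on an Illumina NextSeq500. Binding signal is the ratio of a hexamer's read frequency for a factor to its frequency for the tag-only sample.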

ELK1 = biological target: T2, ELK1 (Homo sapiens, UniProt P19419 1-428); settings: protein: recombinant; tags: N-terminal GST; dsDNA, one strand shown
T2 sequence: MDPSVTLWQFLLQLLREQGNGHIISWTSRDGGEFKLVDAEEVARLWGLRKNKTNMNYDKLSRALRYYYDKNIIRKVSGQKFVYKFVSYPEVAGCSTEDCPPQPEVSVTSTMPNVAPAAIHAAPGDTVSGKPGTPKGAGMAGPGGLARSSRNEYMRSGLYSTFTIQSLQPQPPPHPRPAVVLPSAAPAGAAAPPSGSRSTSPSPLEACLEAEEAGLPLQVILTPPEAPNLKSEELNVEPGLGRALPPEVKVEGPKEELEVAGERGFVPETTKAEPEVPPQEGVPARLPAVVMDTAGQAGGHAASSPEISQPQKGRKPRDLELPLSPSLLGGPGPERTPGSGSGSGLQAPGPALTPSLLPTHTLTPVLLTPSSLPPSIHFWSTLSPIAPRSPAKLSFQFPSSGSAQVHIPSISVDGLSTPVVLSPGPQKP
Procedure, shortened: as §1

GABPA = biological target: T3, GABPA (Homo sapiens, UniProt Q06546 1-454); settings: protein: recombinant; tags: N-terminal GST; dsDNA, one strand shown
T3 sequence: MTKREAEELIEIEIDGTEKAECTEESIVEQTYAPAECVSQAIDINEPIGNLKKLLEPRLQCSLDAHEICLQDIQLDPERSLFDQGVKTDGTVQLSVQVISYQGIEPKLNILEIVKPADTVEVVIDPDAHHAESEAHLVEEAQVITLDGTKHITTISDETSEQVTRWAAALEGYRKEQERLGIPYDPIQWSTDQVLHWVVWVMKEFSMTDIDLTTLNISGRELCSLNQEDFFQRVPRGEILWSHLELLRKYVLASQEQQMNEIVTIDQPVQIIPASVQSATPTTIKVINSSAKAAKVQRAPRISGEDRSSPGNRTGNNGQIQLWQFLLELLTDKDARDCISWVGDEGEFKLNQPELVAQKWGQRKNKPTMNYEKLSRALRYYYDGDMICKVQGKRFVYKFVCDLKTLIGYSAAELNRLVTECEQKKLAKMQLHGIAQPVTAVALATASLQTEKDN
Procedure, shortened: as §1

ERG = biological target: T4, ERG (Homo sapiens, UniProt P11308 1-479); settings: protein: recombinant; tags: N-terminal GST; dsDNA, one strand shown
T4 sequence: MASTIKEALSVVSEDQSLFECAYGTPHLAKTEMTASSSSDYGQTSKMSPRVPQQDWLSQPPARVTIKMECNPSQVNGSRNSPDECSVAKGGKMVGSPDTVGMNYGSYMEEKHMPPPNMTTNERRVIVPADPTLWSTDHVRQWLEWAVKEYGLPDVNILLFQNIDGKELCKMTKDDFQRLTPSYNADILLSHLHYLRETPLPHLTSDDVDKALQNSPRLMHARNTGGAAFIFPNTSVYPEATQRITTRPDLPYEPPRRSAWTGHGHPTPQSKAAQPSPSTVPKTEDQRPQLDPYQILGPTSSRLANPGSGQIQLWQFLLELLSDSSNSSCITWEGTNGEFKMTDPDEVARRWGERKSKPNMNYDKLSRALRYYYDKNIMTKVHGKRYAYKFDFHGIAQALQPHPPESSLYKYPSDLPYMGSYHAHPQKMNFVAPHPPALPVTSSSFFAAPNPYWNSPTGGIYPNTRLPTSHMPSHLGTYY
Procedure, shortened: as §1

ELF1 = ELF1 (Homo sapiens, UniProt P32519 1-619); settings: protein: recombinant; tags: N-terminal GST; dsDNA, one strand shown
ELF1, sequence (P32519 whole entry): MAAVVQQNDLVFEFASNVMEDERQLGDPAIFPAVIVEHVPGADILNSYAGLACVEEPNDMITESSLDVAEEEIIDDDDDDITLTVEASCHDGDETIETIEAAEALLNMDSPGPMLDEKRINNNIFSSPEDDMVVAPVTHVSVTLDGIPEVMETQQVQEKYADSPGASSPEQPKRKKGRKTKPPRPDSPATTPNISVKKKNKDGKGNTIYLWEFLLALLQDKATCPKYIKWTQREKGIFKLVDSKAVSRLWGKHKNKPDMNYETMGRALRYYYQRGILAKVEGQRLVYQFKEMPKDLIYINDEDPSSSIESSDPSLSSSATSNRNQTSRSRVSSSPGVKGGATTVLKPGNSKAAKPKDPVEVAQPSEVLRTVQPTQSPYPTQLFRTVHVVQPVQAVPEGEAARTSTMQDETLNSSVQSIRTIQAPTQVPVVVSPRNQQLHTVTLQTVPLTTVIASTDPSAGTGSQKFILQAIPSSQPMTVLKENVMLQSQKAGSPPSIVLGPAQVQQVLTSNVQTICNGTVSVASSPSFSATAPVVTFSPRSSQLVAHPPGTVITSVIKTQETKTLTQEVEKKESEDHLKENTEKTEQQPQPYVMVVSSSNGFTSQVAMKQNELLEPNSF
Procedure, shortened: as §1

EHF = biological target: T5, EHF (Homo sapiens, UniProt Q9NZC4 1-300); settings: protein: recombinant; tags: N-terminal GST; dsDNA, one strand shown
T5 sequence: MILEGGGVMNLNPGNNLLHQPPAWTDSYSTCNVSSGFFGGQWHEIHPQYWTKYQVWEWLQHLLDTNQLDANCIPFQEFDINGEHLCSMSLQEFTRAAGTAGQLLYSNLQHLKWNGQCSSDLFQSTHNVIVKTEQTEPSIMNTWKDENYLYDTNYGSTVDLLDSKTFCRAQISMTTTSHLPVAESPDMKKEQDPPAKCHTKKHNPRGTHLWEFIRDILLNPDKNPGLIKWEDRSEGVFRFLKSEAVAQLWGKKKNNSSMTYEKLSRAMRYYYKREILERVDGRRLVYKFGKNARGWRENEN
Procedure, shortened: as §1

SPI1 = SPI1 (Homo sapiens, UniProt P17947 1-270); settings: protein: recombinant; tags: N-terminal GST; dsDNA, one strand shown
Procedure, shortened: as §1

SPIB = SPIB (Homo sapiens, UniProt Q01892 1-262); settings: protein: recombinant; tags: N-terminal GST; dsDNA, one strand shown
SPIB, sequence (Q01892 whole entry): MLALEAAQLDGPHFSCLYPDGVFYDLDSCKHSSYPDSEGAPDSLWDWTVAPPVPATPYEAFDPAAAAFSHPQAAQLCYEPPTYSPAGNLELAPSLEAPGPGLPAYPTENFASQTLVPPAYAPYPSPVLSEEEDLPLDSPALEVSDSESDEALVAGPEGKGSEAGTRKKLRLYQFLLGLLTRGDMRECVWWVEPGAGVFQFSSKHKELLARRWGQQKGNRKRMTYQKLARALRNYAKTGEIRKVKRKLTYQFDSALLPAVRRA
Procedure, shortened: as §1

ELK3 = biological target: T6, ELK3 (Homo sapiens, UniProt P41970 1-407); settings: protein: recombinant; tags: N-terminal GST; dsDNA, one strand shown
T6 sequence: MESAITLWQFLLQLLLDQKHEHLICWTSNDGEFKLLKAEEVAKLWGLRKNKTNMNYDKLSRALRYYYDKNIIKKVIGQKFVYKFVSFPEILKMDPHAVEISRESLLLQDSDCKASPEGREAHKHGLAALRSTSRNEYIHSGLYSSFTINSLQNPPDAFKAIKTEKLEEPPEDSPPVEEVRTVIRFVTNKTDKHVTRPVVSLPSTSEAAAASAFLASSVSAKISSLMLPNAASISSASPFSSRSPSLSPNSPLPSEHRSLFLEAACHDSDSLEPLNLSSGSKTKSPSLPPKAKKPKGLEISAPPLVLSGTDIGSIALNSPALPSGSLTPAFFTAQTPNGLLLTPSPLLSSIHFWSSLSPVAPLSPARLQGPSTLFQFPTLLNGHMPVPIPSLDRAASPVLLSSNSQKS
Procedure, shortened: as §1

FEV = biological target: T7, FEV (Homo sapiens, UniProt Q99581 1-238); settings: protein: recombinant; tags: N-terminal GST; dsDNA, one strand shown
T7 sequence: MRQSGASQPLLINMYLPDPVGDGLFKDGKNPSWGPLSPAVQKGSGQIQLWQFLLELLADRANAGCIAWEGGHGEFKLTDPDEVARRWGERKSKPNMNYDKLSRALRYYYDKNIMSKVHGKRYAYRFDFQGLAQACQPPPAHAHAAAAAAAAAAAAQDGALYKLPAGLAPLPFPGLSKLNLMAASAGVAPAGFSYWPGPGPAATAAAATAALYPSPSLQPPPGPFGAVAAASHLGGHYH
Procedure, shortened: as §1

ETV5 = ETV5 (Homo sapiens, UniProt P41161 1-510); settings: protein: recombinant; tags: N-terminal GST; dsDNA, one strand shown
ETV5, sequence (P41161 whole entry): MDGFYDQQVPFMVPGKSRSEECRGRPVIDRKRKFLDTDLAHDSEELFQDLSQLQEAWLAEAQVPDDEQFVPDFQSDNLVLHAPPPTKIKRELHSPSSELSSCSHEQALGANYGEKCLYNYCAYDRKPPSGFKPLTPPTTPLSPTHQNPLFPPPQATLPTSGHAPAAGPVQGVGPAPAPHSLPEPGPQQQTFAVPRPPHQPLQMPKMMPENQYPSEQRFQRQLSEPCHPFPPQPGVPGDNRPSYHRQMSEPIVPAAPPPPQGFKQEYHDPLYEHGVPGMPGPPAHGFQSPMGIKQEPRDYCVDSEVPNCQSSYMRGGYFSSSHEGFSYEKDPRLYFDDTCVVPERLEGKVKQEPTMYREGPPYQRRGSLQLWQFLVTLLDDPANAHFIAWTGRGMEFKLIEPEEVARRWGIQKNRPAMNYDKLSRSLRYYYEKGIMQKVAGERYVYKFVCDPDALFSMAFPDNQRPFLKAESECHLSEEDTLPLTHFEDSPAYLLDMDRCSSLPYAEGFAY
Procedure, shortened: as §1

HSF1 = HSF1 (Homo sapiens, UniProt Q00613 1-529); settings: protein: recombinant; tags: N-terminal GST; chain copies: 3; dsDNA, one strand shown
HSF1, sequence (Q00613 whole entry): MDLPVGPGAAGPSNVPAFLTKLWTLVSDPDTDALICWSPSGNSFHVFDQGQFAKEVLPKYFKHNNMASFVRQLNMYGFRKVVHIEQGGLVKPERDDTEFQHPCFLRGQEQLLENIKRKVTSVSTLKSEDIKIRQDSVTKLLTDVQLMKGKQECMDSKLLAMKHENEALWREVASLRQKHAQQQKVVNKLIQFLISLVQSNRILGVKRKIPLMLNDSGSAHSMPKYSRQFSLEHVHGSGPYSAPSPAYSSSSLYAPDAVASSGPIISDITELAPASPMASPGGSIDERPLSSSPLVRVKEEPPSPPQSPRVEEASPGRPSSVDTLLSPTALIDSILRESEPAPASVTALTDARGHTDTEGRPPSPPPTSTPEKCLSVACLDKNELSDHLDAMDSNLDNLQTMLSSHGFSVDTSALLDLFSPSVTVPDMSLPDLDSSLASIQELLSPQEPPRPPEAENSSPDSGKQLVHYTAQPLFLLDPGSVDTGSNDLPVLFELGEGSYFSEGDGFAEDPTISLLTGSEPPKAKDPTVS
Procedure, shortened: as §1

SPIC = biological target: T8, SPIC (Homo sapiens, UniProt Q8N5J4 1-248); settings: protein: recombinant; tags: N-terminal GST; dsDNA, one strand shown
T8 sequence: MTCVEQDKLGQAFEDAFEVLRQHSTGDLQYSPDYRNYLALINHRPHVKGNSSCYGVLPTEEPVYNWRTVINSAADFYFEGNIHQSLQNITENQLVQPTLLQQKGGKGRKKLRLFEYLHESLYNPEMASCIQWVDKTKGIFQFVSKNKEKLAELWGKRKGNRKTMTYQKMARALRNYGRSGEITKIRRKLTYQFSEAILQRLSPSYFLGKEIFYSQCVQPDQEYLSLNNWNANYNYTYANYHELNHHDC
Procedure, shortened: as §1

ELF4 = ELF4 (Homo sapiens, UniProt Q99607 1-663); settings: protein: recombinant; tags: N-terminal GST; dsDNA, one strand shown
ELF4, sequence (Q99607 whole entry): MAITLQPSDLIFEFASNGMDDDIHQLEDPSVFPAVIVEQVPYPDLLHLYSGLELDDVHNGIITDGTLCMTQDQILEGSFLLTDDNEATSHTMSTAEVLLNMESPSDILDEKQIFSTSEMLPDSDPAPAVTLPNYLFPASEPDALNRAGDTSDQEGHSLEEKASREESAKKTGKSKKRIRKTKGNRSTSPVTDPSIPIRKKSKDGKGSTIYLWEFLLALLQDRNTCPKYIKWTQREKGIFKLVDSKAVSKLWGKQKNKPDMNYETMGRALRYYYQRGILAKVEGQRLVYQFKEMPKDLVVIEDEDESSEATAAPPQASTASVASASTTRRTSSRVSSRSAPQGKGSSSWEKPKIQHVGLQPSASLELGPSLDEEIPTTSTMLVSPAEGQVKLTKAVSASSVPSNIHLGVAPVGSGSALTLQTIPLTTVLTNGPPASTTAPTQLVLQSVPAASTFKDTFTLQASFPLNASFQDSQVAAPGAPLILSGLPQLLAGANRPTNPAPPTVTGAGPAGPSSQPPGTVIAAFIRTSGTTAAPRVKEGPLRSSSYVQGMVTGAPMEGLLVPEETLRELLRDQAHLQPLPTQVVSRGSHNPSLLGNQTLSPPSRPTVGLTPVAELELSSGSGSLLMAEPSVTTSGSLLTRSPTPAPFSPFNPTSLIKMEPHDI
Procedure, shortened: as §1

ELK4 = biological target: T9, ELK4 (Homo sapiens, UniProt P28324-2 1-405); settings: protein: recombinant; tags: N-terminal GST; dsDNA, one strand shown
T9 sequence: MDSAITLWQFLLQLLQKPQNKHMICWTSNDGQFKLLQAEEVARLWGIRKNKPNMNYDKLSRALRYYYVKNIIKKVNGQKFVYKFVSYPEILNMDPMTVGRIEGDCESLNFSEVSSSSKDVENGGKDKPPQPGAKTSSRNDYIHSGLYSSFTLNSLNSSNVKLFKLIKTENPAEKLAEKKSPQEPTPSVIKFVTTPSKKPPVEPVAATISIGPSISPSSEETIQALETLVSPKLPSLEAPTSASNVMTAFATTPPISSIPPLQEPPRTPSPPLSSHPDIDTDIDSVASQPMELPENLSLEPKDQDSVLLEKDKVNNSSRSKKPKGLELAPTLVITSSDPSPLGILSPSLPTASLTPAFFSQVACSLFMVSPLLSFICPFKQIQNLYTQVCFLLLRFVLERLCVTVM
Procedure, shortened: as §1

ETV2 = biological target: T10, ETV2 (Homo sapiens, UniProt O00321 1-342); settings: protein: recombinant; tags: N-terminal GST; dsDNA, one strand shown
T10 sequence: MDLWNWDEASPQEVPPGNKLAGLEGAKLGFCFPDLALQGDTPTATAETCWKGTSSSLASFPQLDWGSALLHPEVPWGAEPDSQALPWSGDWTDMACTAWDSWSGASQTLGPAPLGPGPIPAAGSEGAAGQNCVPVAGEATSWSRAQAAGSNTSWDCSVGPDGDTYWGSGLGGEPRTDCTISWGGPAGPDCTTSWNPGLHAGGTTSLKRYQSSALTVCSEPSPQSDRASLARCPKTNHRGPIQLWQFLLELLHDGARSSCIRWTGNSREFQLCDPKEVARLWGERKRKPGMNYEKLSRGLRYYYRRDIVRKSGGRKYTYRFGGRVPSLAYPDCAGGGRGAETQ
Procedure, shortened: as §1

ELF3 = biological target: T11, ELF3 (Homo sapiens, UniProt P78545 1-371); settings: protein: recombinant; tags: N-terminal GST; dsDNA, one strand shown
T11 sequence: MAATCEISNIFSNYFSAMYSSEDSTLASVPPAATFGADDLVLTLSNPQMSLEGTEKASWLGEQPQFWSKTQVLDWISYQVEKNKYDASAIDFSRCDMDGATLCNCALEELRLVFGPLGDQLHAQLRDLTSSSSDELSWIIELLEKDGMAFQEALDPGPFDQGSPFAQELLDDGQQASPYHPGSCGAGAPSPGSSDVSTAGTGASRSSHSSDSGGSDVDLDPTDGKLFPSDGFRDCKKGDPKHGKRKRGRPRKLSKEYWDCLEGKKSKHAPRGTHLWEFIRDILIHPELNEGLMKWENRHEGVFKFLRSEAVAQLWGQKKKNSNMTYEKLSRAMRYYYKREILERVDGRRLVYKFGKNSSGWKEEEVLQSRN
Procedure, shortened: as §1

CRX = CRX (Homo sapiens, UniProt O43186 1-299); settings: protein: recombinant; tags: N-terminal GST; dsDNA, one strand shown
CRX, sequence (O43186 whole entry): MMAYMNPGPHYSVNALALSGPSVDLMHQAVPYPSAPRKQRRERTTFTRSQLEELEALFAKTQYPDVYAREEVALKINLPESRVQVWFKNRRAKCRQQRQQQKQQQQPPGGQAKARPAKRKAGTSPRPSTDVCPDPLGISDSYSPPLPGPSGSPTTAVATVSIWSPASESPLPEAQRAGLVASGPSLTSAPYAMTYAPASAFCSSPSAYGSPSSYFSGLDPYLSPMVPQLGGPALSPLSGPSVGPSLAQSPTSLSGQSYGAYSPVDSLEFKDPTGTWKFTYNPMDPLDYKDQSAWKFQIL
Procedure, shortened: as §1

ETV1 = ETV1 (Homo sapiens, UniProt P50549 1-477); settings: protein: recombinant; tags: N-terminal GST; dsDNA, one strand shown
ETV1, sequence (P50549 whole entry): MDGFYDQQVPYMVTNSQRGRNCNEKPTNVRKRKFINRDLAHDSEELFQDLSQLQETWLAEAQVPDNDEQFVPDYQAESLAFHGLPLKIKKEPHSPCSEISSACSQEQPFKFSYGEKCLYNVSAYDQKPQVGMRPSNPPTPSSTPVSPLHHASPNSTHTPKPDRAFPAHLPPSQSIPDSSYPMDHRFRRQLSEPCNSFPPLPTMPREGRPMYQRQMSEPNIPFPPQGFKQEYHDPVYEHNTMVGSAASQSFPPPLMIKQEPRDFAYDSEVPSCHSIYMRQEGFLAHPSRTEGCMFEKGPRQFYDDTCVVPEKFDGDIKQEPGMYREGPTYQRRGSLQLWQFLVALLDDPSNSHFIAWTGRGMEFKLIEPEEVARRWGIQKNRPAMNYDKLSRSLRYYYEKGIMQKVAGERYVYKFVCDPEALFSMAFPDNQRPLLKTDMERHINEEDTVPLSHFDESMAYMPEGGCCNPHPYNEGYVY
Procedure, shortened: as §1

Q: Which results are given for CGATTC?
A: binding signal (FLI1): 1.31 fold enrichment (6-mer frequency, TF over GST control); binding signal (ELK1): 1.21 fold enrichment (6-mer frequency, TF over GST control); binding signal (GABPA): 1.23 fold enrichment (6-mer frequency, TF over GST control); binding signal (ERG): 1.12 fold enrichment (6-mer frequency, TF over GST control); binding signal (ELF1): 1.24 fold enrichment (6-mer frequency, TF over GST control); binding signal (EHF): 1.17 fold enrichment (6-mer frequency, TF over GST control); binding signal (SPI1): 1.2 fold enrichment (6-mer frequency, TF over GST control); binding signal (SPIB): 1.24 fold enrichment (6-mer frequency, TF over GST control); binding signal (ELK3): 1.15 fold enrichment (6-mer frequency, TF over GST control); binding signal (FEV): 1.06 fold enrichment (6-mer frequency, TF over GST control); binding signal (ETV5): 1.19 fold enrichment (6-mer frequency, TF over GST control); binding signal (HSF1): 1.35 fold enrichment (6-mer frequency, TF over GST control); binding signal (SPIC): 1.18 fold enrichment (6-mer frequency, TF over GST control); binding signal (ELF4): 1.24 fold enrichment (6-mer frequency, TF over GST control); binding signal (ELK4): 1.28 fold enrichment (6-mer frequency, TF over GST control); binding signal (ETV2): 1.06 fold enrichment (6-mer frequency, TF over GST control); binding signal (ELF3): 1.22 fold enrichment (6-mer frequency, TF over GST control); binding signal (CRX): 1.09 fold enrichment (6-mer frequency, TF over GST control); binding signal (ETV1): 1.25 fold enrichment (6-mer frequency, TF over GST control)
